# Screening results deposited in PubChem BioAssay by National Center for Advancing Translational Sciences (NCATS).
# AmpC inh detg: blocks E. coli AmpC beta-lactamase in detergent assay; Potency, µM (highest dose often 114 µM), inactives show at the top dose activity change, negative = inhibition, usual class: inhibitors; 370,000 compounds, 0.041% hits; AmpC hydrolysis of nitrocefin, absorbance 480 nm, 0.01% Triton; AID 485294;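 also: potency is read from the fitted curve at half-maximal effect; 0% = no-compound wells and -100% = no-enzyme wells; nearly all actives have a fitted effect of over 25% in size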
# Target sequence (P00811 whole entry, looked up): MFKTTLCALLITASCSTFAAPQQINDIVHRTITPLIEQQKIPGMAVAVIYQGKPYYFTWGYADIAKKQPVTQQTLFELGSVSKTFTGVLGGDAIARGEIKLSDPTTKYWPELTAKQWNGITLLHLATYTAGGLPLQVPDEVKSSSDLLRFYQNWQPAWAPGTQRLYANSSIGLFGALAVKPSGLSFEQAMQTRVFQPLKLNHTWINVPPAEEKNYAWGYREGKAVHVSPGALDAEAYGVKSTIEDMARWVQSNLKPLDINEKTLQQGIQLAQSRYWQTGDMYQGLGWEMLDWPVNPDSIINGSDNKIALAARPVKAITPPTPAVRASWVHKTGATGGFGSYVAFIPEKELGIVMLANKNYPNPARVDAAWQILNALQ
#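 AmpC (5.3 nM in the dispensed reagent) in 20 mM phosphate pH 7.0 with 0.01% (detergent screen) or 0.0001% Triton X-100 was preincubated with compounds for 15 min at room temperature. Nitrocefin was then added from an 800 uM solution, and hydrolysis was followed at 480 nm.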
# Shiga inhibitor: inhibitors of Shiga toxin in Vero cells; inhibition, % at 38.7 µM; 290,000 compounds, 9.2% hits; Vero cells, Shiga toxin protein synthesis inhibition reporter; in the data active = inhibition mostly above about 28%, no sharp cut-off; inactive = mostly below about 43%; also: 0% is about no effect
# AmpC no deterg: inhibitors of E. coli AmpC beta-lactamase without detergent; 330,000 compounds, 0.52% hits; P00811; Potency, µM (doses to about 57.1 µM), for the others: at the top dose activity change, negative = inhibition, hits mostly inhibitors; AmpC nitrocefin hydrolysis, absorbance 480 nm, 0.0001% Triton;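 also: potency is read from the fitted curve at half-maximal effect; plate controls were no compound for no effect and no enzyme for full effect; nearly all actives have a fitted effect of over 20% in size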
#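 20 mM phosphate pH 7.0 + 0.01% (detergent screen) or 0.0001% Triton X-100; 5.3 nM AmpC reagent; cpd preinc 15 min RT; nitrocefin (800 uM stock) to start; A480 q20 s × 4 min; Activity was normalised to no-enzyme and no-compound control wells.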
# SARS PLpro yeast: blocks SARS-CoV papain-like protease in a yeast assay | S. cerevisiae expressing SARS-CoV PLpro, growth rescue | 330,000 compounds, 0.19% hits | Potency, µM (highest dose often 32.9 µM), for the others: at the top dose activity, positive = growth rescue, usual class: activators; calls by dose curve; also: potency is read from the fitted curve at half-maximal effect; 0% is about no effect; nearly all actives have a fitted effect of over 55% in size
# AMA1-RON2 inh: inhibitors of Plasmodium falciparum AMA1-RON2 interaction; Potency, µM (highest dose often 58.2 µM), for inactives: at the top dose activity change, negative = inhibition, actives largely listed as inhibitors; AID 720542; 360,000 compounds, 0.2% hits; AlphaScreen AMA1-biotinylated RON2 peptide binding;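 also: potency is read from the fitted curve at half-maximal effect; 0% = vehicle wells and -100% = peptide control; nearly all actives have a fitted effect of over 45% in size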
#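 AMA1 (3D7) with his tag at 25 nM final met compounds first, then biotinylated RON2 peptide at 25 nM; detection used donor plus acceptor beads, 10 µg/mL apiece, read by AlphaScreen after 30 min at room temperature.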
# CHX counter: counter-screen for Shiga toxin inhibitors: cycloheximide protein synthesis inhibition. cell reporter, cycloheximide protein synthesis inhibition counterscreen. max response, %. 300,000 compounds, 12% hits. AID 2314; in the data active = max response mostly above about 13%, no sharp cut-off; inactive = mostly below about 14%; also: read at 38.3 µM for the half of the compounds with a filed dose; 0% is about no effect
# Starred values were filed as active, the others as inactive; ? = inconclusive; nt = no result given; [ ] = dose if it differs, or a comment. This is one part of a sample in which hits are shown more often than they occur. Unless noted, calls follow the shape of the dose curve; as a rule, active = well fitted curve in the direction sought with a large enough effect; inconclusive = small, poorly fitted or top-dose-only effect, or another doubt; inactive = no such curve, though single readings can be large; an effect the other way counts as inactive or inconclusive.
SMILES,AmpC inh detg,Shiga inhibitor,AmpC no deterg,SARS PLpro yeast,AMA1-RON2 inh,CHX counter
COc1ccccc1CCNC(=O)c1ccoc1C,-1%,32,0%,-11%,24%,19*
CC(=O)N1CCN(C(=O)COc2ccc(Br)cc2)CC1,-1%,1,0%,3%,2%,-1
CCOC(=O)c1cc(-c2ccccc2)n(CCC(=O)NCCc2ccc(OC)c(OC)c2)c1C,8%,nt,nt,nt,nt,nt
COc1cc(CN2CCCCC2)ccc1OCc1ccccc1,-7%,56*,0%,2%,-16%,32*
Cc1ccc(-c2nc3ccccc3c(=O)n2-c2ncccc2C)cc1,?,-12,-11%,-1%,-19%,-2
O=C(CSCc1ccccc1F)NCc1ccc(F)cc1,0%,55,-23%,-2%,0%,43*
O=C(CN1CCCCC1)Nc1cccc(Cl)c1,1%,-7,-8%,-1%,-4%,10
Clc1cc2c(nn1)Nc1ccccc1S2,?,39,-24%,-1%,1%,11*
C/C(=N\Nc1ncc(Br)cn1)c1cccc([N+](=O)[O-])c1,-13%,90,-21%,-9%,-6%,26*
CCc1c(C(=O)NNC(=S)NC2CCCCC2)csc1C,1%,3,-49%,1%,74%,10
Cc1ccc(NC(=O)c2ccc3ccccc3n2)nc1,3%,115*,-12%,-20%,17%,38*
COc1ccc(N=Nc2c(O)[nH]c(=S)[nH]c2=O)cc1,-1%,110*,-28%,-4%,26%,31*
Cc1ccc(S(=O)(=O)CC(=O)Nc2nc3ccccc3s2)cc1,?,2,-50%,-1%,9%,-2
Cc1c(/C=N\NC(=O)C2COc3ccccc3O2)c2ccccc2n1C (centres undefined),3%,-10,-22%,-32%,-4%,-1
O=C(Cc1ccccc1)Nc1ccc2c(c1)CCC2,5%,105*,-16%,-2%,-2%,39*
COc1ccc(-n2ccnc(NCc3cccs3)c2=O)cc1,0%,nt,nt,nt,nt,nt
Cc1cccc(CN2CCN([C@H]3CS(=O)(=O)N[C@@H]3COCc3ccccc3)CC2)c1,nt,nt,nt,nt,-4%,nt
Cn1ncc(Cl)c1C(=O)NCc1ccc(Cl)cc1,-10%,-10,-4%,-17%,6%,-1
COc1ccc(N2CCN(c3ncnc4c3cnn4-c3ccc(F)cc3)CC2)cc1,3%,nt,nt,nt,nt,nt
COC(=O)c1ccc(COC(=O)CNC(=O)c2ccc(-c3ccccc3)cc2)cc1,-12%,46*,-48%,-19%,2%,68*
C/C(=N\N=C\c1ccc(N(C)C)cc1)c1cccc([N+](=O)[O-])c1,-16%,50*,-20%,-18%,?,37*
COc1ccc(/C=N/NC(=O)c2nnn(-c3nonc3N)c2-c2cccs2)c(OC)c1,-1%,-4,-43%,-1%,17%,1
COc1ccc(C(=O)CCN2CCN(c3ccccc3F)CC2)cc1,-2%,4,0%[2.29 µM],-5%,-9%,8
Cc1c(Cl)c(C(=O)NNC(=S)Nc2ccc(F)cc2)nn1C,-8%,179*,-26%,0%,37%,34*
CCCn1cnc2cc(NCc3cccc(OC)c3)ccc21,?,35*,-10%,-9%,-24%,24*
SMILES,AmpC inh detg,Shiga inhibitor,AmpC no deterg,SARS PLpro yeast,AMA1-RON2 inh,CHX counter
COc1ccc2nc(N3CCC(C)CC3)c(C#N)cc2c1,-6%,92*,?,-18%,46%,44*
O=[N+]([O-])c1cccc(/C=C/c2nc(C=Nc3ccc4ccccc4c3)c(O)o2)c1,1%,-8,-17%,5%,4%,-1
Cc1nc2ccccc2c(=O)n1/N=C/c1ccccn1,-10%,22,-9%,-3%,99%,28*
Nc1cc(-c2ccccc2)ccc1O,?,29*,-22%,?,47%,37*
COc1ccc(C(=O)NC(=S)Nc2ccc(CN3CCOCC3)cc2)cc1,-2%,47*,47%,-2%,-10%,18
Cc1ccc(N2C(=O)C3ON(c4ccccc4)C(CC(C)C)C3C2=O)cc1 (centres undefined),6%,21,-20%,-1%,0%,9.3*
Cc1c(CNCCc2ccccc2Cl)c(C(=O)O)c(C)n1-c1ccccc1,-6%,32,30%,0%,-2%,17*
COc1ccccc1Sc1ccccc1/C=N/NC(N)=O,-1%,-6,-10%,0%,2%,-2
O=S(=O)(NCCSc1nnnn1-c1ccccc1)c1cccs1,0%,43*,-28%,6%,1%,33*
COc1ccc2c(c1)c(C(=O)N/N=C/c1cccc(Br)c1)c(C)n2C,7%,10,-4%,-3%,-12%,2
Cc1nc2ccc(NC(=O)c3cnc(Cl)c(Cl)c3)cc2s1,-17%,71*,15%,-12%,-20%,18*
CCOC(=O)c1cnc(SCC(=O)c2ccc3c(c2)OCCO3)nc1N,?,104*,-34%,-3%,-5%,28*
CCc1c(C(=O)NNC(=S)NCCc2ccccc2)csc1C,2%,14,-29%,3%,-6%,12*
Cc1cc2cc(CNC(=O)c3ccc(S(=O)(=O)N(C)C)cc3)ccc2n1C,?,-11,?,3%,-4%,-2
Cc1cccc(NC(=O)/C(C#N)=C/c2ccc[nH]2)c1C,-6%,21,-10%,10%,0%,24*
O=C(OCc1csc(-c2ccccc2)n1)c1ccc(O)cc1,3%,116*,-45%,-15%,-1%,37*
COc1ccccc1N=Cc1c(C)c(C#N)c2[nH]c3ccccc3n2c1=O,1%,36,-16%,0%,-21%,18*
Cc1ccccc1-c1nnc(SCC(=O)Nc2ccc3c(c2)OCCO3)n1N,?,-5,-23%,-3%,-4%,-3
OCCCNc1ncnc2c1cnn2-c1ccc(Cl)cc1,-1%,75*,15%,-3%,-1%,52*
CC(=O)c1ccc(NC(=O)NCc2ccc(F)cc2)cc1,-12%,6,2%[2.29 µM],1%,68%,14*
O=C(COc1ccccc1)Nc1cccc(S(=O)(=O)N2CCCC2)c1,0%,nt,-30%,2%,4%,nt
CC(=O)c1cccc(-n2c(=O)c3c4c(sc3n(CC(=O)c3ccccc3)c2=O)CN(C(C)=O)CC4)c1,8%,nt,nt,nt,nt,nt
